These results are taken from PubChem BioAssay.

Unmarked numbers belong to inactive results. Calls of active or inactive are those of the source.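 The calls were made as follows: active = mean inhibition above 46.5%, the solvent-only control mean plus 3 SD; inactive = the rest.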

Nuclear receptor coactivator 2 (Homo sapiens), sequence (Q15596 whole entry, looked up, the tested form may be a part): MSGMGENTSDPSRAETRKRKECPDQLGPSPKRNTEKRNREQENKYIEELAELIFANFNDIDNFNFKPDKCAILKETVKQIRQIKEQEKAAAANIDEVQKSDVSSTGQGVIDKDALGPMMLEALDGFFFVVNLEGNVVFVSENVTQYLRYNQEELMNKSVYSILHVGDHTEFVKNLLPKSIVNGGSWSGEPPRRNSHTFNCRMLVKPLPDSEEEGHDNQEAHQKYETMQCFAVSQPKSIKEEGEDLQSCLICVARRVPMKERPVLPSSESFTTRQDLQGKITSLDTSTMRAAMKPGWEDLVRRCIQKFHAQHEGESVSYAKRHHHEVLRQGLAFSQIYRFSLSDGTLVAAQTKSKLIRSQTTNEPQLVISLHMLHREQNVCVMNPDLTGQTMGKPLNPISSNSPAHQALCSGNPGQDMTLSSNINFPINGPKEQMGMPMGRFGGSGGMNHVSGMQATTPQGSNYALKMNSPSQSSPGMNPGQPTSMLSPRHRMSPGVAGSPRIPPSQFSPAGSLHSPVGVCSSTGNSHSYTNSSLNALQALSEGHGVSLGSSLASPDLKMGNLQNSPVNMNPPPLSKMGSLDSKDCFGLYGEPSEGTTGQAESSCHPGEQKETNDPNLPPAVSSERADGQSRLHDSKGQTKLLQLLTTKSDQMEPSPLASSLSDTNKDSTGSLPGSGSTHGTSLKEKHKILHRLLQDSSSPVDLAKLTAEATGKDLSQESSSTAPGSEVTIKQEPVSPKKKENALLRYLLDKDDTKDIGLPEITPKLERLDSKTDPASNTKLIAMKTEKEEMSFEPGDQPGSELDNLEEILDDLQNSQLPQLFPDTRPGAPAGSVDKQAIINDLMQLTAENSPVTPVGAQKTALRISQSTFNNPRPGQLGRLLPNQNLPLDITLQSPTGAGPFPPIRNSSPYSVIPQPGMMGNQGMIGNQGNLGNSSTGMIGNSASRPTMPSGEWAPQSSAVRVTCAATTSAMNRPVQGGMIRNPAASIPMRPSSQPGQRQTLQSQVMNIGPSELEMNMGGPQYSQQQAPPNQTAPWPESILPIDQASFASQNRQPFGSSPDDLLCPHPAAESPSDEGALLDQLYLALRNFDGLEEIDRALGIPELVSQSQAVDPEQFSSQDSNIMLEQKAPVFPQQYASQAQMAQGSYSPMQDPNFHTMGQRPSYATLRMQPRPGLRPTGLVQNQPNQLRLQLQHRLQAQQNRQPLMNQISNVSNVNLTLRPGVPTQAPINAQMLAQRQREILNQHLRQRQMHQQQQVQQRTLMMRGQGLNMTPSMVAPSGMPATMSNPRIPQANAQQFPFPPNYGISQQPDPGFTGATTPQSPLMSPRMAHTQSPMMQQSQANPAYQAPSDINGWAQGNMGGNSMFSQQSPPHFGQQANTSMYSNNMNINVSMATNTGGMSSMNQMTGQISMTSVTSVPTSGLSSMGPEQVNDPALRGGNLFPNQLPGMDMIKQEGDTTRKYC

The experiment has as its target Nuclear receptor coactivator 2 (Homo sapiens) (UniProt Q15596). Kind of experiment: inhibition of GAL4-SRC2 driven luciferase expression – cell-based, luminescence, HEK293, triplicate, confirmation (AID 652008).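 Also: 0% = DMSO-treated cells and 100% = Gossypol at 36 µM.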 Particulars: HEK293 GAL4-SRC2 luciferase reporter, at 8.9 µM, hits give high values.
Consider `CCc1ccc(C(=O)Nc2nc3ccccc3[nH]2)cc1`, for which the inhibition is 45.8%.
Next, `Cc1c(CCC(=O)N2CCC(C(=O)O)CC2)c(=O)oc2cc3oc4c(c3cc12)CCCC4`: 61% (active); `Nc1nc(-c2ccccc2)c(N=Nc2cccnc2)s1`: 11.2%.
Next, `O=C(O)CCCc1ccc2c(c1)CCc1ccccc1-2`: 77.1% (active); `Cc1ccccc1CS(=O)(=O)c1ccc(C(=O)N2CCOCC2)cc1[N+](=O)[O-]`: 24.6%.
The figure for `CC(C)(c1ccc(O)cc1)c1ccc(O)c(C(=O)O)c1` is -5.54%; for `Nc1nonc1-n1nnc(C(=O)N/N=C/c2ccccc2Br)c1CN1CCCC1` it is -12.4%.
On to `COC(=O)c1ccc2c(=O)[nH]c(COC(=O)c3[nH]c(C)c(C(C)=O)c3C)nc2c1`, for which the inhibition is 12.3%.
Regarding `CC(C)=CCC[C@@]1(C(=O)O)[C@H]2CC=C(CO)[C@@H]1CC/C(C)=C/CC/C(C)=C/C2`, the inhibition is 17.2%.
Regarding `NNC(=O)COc1ccc(-c2nccc(-c3ccc(F)cc3)n2)cc1`, the inhibition was 32.3%.
Next, `COCCNC(=O)CN(C(=O)c1ccc(N2CCCC2)nc1)c1ccc(F)c(Cl)c1`: -19.2%.
Next, `COc1ccc(-c2nnn(CC(=O)N(Cc3cccs3)C(C)C(=O)NCCC(C)C)n2)cc1OC` (stereo not given): 9.41%; `NC(=S)N1OC[C@@H]2COc3ccc4ccccc4c3[C@@H]21`: 48.6% (active); `O=C(N/N=C\c1cc(Br)c(Br)o1)C1COc2ccccc2O1` (stereo not given): -4.84%.
Regarding `Cc1ccc(C)c(NS(=O)(=O)c2cc(C(=O)NCCSC3CCCCC3)ccc2C)c1`, the inhibition was 3.68%.
Take `COc1cc(Cn2c3ccc(NC(=O)CC(C)c4ccccc4)cc3c(=O)n2C)ccc1F` (stereo not given): the inhibition is 2.27%.
As to `COc1ccc(C)cc1Nc1n[n+](-c2ccccc2)c(-c2c(Cl)cccc2Cl)s1`, the inhibition is 22.7%.
For the molecule `CCOC(=O)C(C(=O)OCC)C(Nc1cccc(Br)c1)c1ccccc1` (stereo not given), the inhibition is 19.3%.
Consider `CC(=O)c1ccc(OCCCC(=O)N2CCN(S(=O)(=O)c3ccc(C)cc3C)CC2)cc1`, for which the inhibition is 0.39%.
The figure for `Cc1nc2cc(-c3ccccc3)sc2c(=O)n1N` is 45%; for `Cc1cc(OCC(=O)Nc2ccncc2)cc(C)c1Cl` it is 11.3%.
Next, `Cc1cccc(N(Cc2ccccc2)C(=O)CCl)c1`: 33.4%; `COc1ccc(C(=O)c2ccc(CC(=O)O)s2)cc1`: 43.1%; `CCS(=O)(=O)c1cc([N+](=O)[O-])c(Sc2ccccc2NC(C)=O)s1`: -26.1%.
`COc1ccc(C(=O)NC2CC3CCCC(C2)N3CC(C)C)cc1` (stereo not given): the inhibition is -12.2%.
The figure for `c1ccc(CCNc2ncnc3scc(C4COc5ccccc5O4)c23)cc1` (stereo not given) is -10.3%; for `COc1ccc(C(=O)/C=C/Nc2ccccn2)cc1` it is 30.8%; for `N#CCCN(C(=O)COC(=O)C1CCN(S(=O)(=O)c2ccccc2C(F)(F)F)CC1)c1ccccc1` it is 11.1%.
The figure for `O=C(O)c1ccc(Oc2ccc(S(=O)(=O)c3ccc(C(=O)O)c(C(=O)O)c3)cc2)cc1` is -6.84%; for `Cc1ccc(NC(=O)C2CCN(S(=O)(=O)c3c(C)noc3/C=C/c3ccco3)CC2)nc1` it is 22.4%; for `Cc1ccc(NCC(=O)Nc2cccc(F)c2)cc1S(=O)(=O)N1CCCCCC1` it is 3.72%.
The figure for `CC(C)(C)c1ccc(OCC(O)CSc2ncn[nH]2)cc1` (stereo not given) is 14.2%.
In the case of `Cc1cc(Nc2ccccc2)n(C(=O)c2ccc(N)cc2)n1`, the inhibition is 0.44%.
For `Nn1cnnc1SCC(=O)N1CCc2ccccc2C1`, the inhibition is -22.3%.
For `Cc1ccc(NC(=O)c2ccc(NC(=O)C3CCCCC3C(=O)O)cc2)cc1` (stereo not given), the inhibition is -17.6%.
Turning to `CCOC(=O)CCC(=O)c1c(C)oc2ccc(OC)cc12`, the inhibition is -15%.
Regarding `CN(C)c1ccc(/C=C2\SC(=O)N(CCc3nnc(N)s3)C2=O)cc1`, the inhibition is 27.1%.
Turning to `CC(=O)Nc1ccc(Nc2nc(C)c([N+](=O)[O-])c(N(C)c3ccccc3)n2)cc1`, the inhibition is 49.2% (active).
The figure for `Cn1nnnc1Sc1ncnc2scc(-c3ccc(C#N)cc3)c12` is 30.8%; for `COC(=O)C1Cc2ccccc2CN1C(=O)CCl` (stereo not given) it is 33.2%.

One may read the inhibition as the change of the read-out against control, counted positive when it falls.
